Most compounds without a hit are left out; they make up all but 9.3% or so of the library.
HCMV antiviral: human cytomegalovirus inhibition | activity change, negative = inhibition, % at 57.5 µM | 410,000 compounds, 4.5% hits | AID 1259415 | HFF cells, HCMV-luciferase reporter, 72 h; stronger effect = lower value; in the data active means activity change below about -60%; inconclusive means no clear call, values can overlap the other calls; inactive means above about -39%
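Two compound doses tested in HFFs infected with HCMV-luciferase, MOI 1 PFU/cell, 72 h at 37C. Lysate luminescence read with OneGlo; data normalized against buffer-only and 10uM Salinomycin inhibitor controls.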
HCV inh: blocks hepatitis C virus | 340,000 compounds, 3.4% hits | AID 651820 | Potency, µM (series often up to 41.8 µM), hits mostly inhibitors | Huh7.5.1 HCVcc-Cre infection, luciferase reporter, 44 h
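Cells (1,000/well) were plated 4 h before compound, then infected with HCVcc-Cre virus (~0.5 moi). After 44 h further culture, infection was read as luciferase luminescence following a 15 min substrate incubation at room temperature.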
VACV mCherry inh: vaccinia inhibition (mCherry reporter); Vaccinia virus mCherry reporter infection, fluorescence; Potency, µM (doses to about 36.5 µM), usual class: inhibitors; 310,000 compounds, 0.63% hits; calls by dose curve; tested in A549 cells; further: nearly all actives have a fitted effect of over 35% in size
Sm TGR inh: inhibitors of Schistosoma mansoni thioredoxin glutathione reductase; Q962Y6; purified TGR, DTNB reduction, TNB absorbance 405 nm; Potency, µM (doses to about 114 µM), most hits filed as inhibitors; 360,000 compounds, 3% hits; AID 485364; further: nearly all actives have a fitted effect of over 60% in size
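TGR 20 nM + NADPH 100 uM (dispensed conc.), cpd preinc 15 min RT; start with NADPH (500 uM addition) then DTNB (15 mM addition). Kinetic TNB absorbance, 405 nm filter. Four-parameter Hill fit across titration.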
Vaccinia Venus: inhibitors of vaccinia virus (Venus reporter); Vaccinia virus Venus reporter expression, fluorescence; Potency, µM (series often up to 36.5 µM), actives largely listed as inhibitors; 330,000 compounds, 0.46% hits; AID 720580; calls by dose curve; tested in A549 cells; further: nearly all actives have a fitted effect of over 30% in size
FMDV antiviral: foot and mouth disease virus antiviral activity. Potency, µM (doses to about 57.9 µM), actives largely listed as inhibitors. 410,000 compounds, 1.2% hits. FMDV antiviral cell-based qHTS; calls by dose curve; tested in HEK293T cells; further: read-out not given here; nearly all actives have a fitted effect of over 45% in size
A number is an active result; i = inactive; ? = inconclusive; nt = not tested or not shown; [ ] = dose if it differs, or a comment. Unless noted, the call rests on the fitted dose curve; in most records, active means well fitted curve in the direction sought with a large enough effect; inconclusive means small, poorly fitted or top-dose-only effect, or another doubt; inactive means no such curve, though single readings can be large; an effect the other way counts as inactive or inconclusive.

SMILES	HCMV antiviral	HCV inh	VACV mCherry inh	Sm TGR inh	Vaccinia Venus	FMDV antiviral
O=C(Nc1ccc2ccccc2n1)c1ccccc1	i	i	nt	i	nt	i
Cc1ccc(/C=C/C(=O)N2CCN(Cc3ccccc3)CC2)o1	i	i	i	14µM	i	i
CC(=O)c1ccc(-c2ccc(C(=O)N(C)Cc3nc4ccccc4c(=O)[nH]3)o2)cc1	i	7.08µM	nt	?	nt	22.4µM
Cc1ccc2cccc(OCCCOc3ccccc3F)c2n1	i	10µM	nt	i	nt	i
Cc1cnc(CNC(=O)CC2C(=O)NCCN2Cc2ccccc2C(F)(F)F)cn1 (centres undefined)	i	i	i	11µM	i	i
CNC(=O)Oc1ccc2c(c1)[C@@]1(C)CCN(C)[C@@H]1N2C	nt	nt	nt	nt	nt	i
CC(=O)OCc1cnc(C)c2oc(=O)c(C(=O)Nc3ccc(C)cc3Cl)cc12	i	nt	i	i	i	i
NS(=O)(=O)c1ccc2c(c1)C1C=CCC1C(C1CC=CCC1)N2 (centres undefined)	i	?	nt	?	nt	i
COc1ccc(C(=O)/C=C/C(=O)N(CC(=O)NC2CCCCC2)Cc2cccs2)c(O)c1	-100	i	nt	1.6µM	nt	6.3µM
Cc1ccc(/C=N/NC(=O)C(C)Oc2cccc3ccccc23)o1 (centres undefined)	-66.3	?	nt	i	nt	i
Cc1ccc(C2=NN(C(=O)CSc3nc4ncc(Cl)cc4[nH]3)C(c3ccco3)C2)cc1 (centres undefined)	i	i	i	14.1µM	i	i
Cc1cc(Nc2cccc(F)c2)n2nc(C)nc2n1	i	i	i	i	i	i
O=C(CSc1nc2ccccc2c(=O)n1-c1ccc(F)cc1)NCc1ccco1	i	i	nt	i	nt	i
COc1ccc(C(CCc2cc(OC)c(OC)c(OC)c2)NC(C)=O)cc1 (centres undefined)	i	i	i	nt	i	i
CN1C(=O)N(C)C(=O)C2(Cc3cc(N)ccc3N3CCN(c4ccccc4F)CC32)C1=O (centres undefined)	i	nt	nt	?	nt	nt
CCOc1c(C(N)=O)c(-c2ccccc2)c2c(=O)[nH]c3ccccc3n12	-60.2	i	nt	i	i	i
COc1ccc(NC(=O)Nc2ccccc2)cc1S(=O)(=O)N1CCCCC1	?	?	i	i	i	?
Cc1ccc(S(=O)(=O)Nc2ccccc2/C=N/c2nc3ccccc3n2C(C)C)cc1	?	i	i	i	i	i
CCC(CC)=NNc1cccc([N+](=O)[O-])c1	i	?	i	i	i	i
Cc1ccc2[nH]c(=O)c(CN(Cc3ccc4c(c3)OCO4)Cc3nnnn3Cc3ccco3)cc2c1	i	?	nt	?	i	i
COc1ccc(C(NCC(=O)NC(C)c2ccc(Cl)cc2)c2ccccc2)cc1 (centres undefined)	i	11µM	nt	i	nt	i
CCc1nnc(NC(=O)CC(CN(C)S(=O)(=O)c2ccccc2)c2ccccc2)s1 (centres undefined)	i	?	i	i	i	i
CS(=O)(=O)Nc1cccc(-c2cc(NC=O)c3ncc(-c4ccc(F)c(Cl)c4)n3c2)c1	i	nt	?	nt	?	i
CN(CCC#N)C(=O)COC(=O)c1ccccc1C(=O)c1ccc(Cl)c([N+](=O)[O-])c1	-97	2.8µM	i	13µM	i	?
O=C(Oc1ccc(Cl)c2cccnc12)c1cccnc1	i	?	?	40µM	?	i
SMILES	HCMV antiviral	HCV inh	VACV mCherry inh	Sm TGR inh	Vaccinia Venus	FMDV antiviral
COc1ccc(S(=O)(=O)n2nc(OC(=O)c3cccs3)cc2N)cc1	i	i	i	i	i	i
c1csc(CNc2ncnc3sccc23)c1	-79	?	nt	nt	nt	?
O=C(NC(=S)Nc1ccccc1Br)C1CC1	i	i	nt	nt	nt	i
CCOC(=O)c1c(C)[nH]c(C2=NNC(=NC3CC3)SC2)c1C	nt	?	nt	i	nt	22µM
COc1ccc(S(=O)(=O)NCC(c2ccco2)S(=O)(=O)c2cccs2)cc1OC (centres undefined)	i	nt	i	0.282µM	i	i
O=C(COC(=O)CCCNC(=O)c1ccc(Cl)cc1)NC1CC1	i	i	nt	i	nt	i
CC(C)C(=O)N1CCN(c2ccccc2NC(=O)c2ccc([N+](=O)[O-])o2)CC1	-73	?	11µM	?	?	i
CC1(C(=O)Nc2cccc(Oc3ccccc3)c2)Cc2c(-c3ccc4c(c3)OCO4)ccnc2O1 (centres undefined)	-67.1	nt	i	nt	i	i
Cc1ccc2c(c1)C1C=CCC1C(C(=O)O)N2 (centres undefined)	nt	i[0.335 µM]	nt	0.71µM	nt	nt
COc1cccc2cc(-c3nnc(SCC(=O)Nc4nc(C)cs4)n3C)oc12	i	12.6µM	nt	i	nt	i
O=c1[nH]c(CSc2nc3ccccc3[nH]2)nc2c1cnn2-c1ccccc1	-85.6	?	?	i	i	22.4µM
Cc1ccc(/C=N/NC(=O)c2ccc(N(C)S(=O)(=O)c3ccccc3)cc2)cc1	i	?	i	i	i	i
Cc1oc(-c2ccc(Cl)cc2)nc1CS(=O)CC(=O)NCCCN(C)C1CCCCC1 (centres undefined)	-70	10µM	nt	i	nt	?
COC(=O)C(CCCCNC(=O)OCc1ccccc1)NC(=O)CN (centres undefined)	i	i	nt	79µM	i	i
CCCCOCCCNC(=O)C[C@@H]1C[C@@]2(C(=O)OC)CC(C)(C)CC=C2N(Cc2ccc3c(c2)OCO3)C1=O	i	nt	i	nt	?	i
N#CC1C(C#N)N2CCCN2C1c1ccc(Cl)cc1 (centres undefined)	i	i	i	i	i	i
COc1cccc2cc(C(=O)NC(C)C3CCCO3)c(=O)oc12 (centres undefined)	i	i	nt	i	nt	i
COc1ccccc1N1CCN(C(=O)c2cn(CC(C)C)c(=O)c3c2c2ccccc2n3C)CC1	i	nt	i	i	i	i
C#CCn1cc(/C=C2\NC(=O)NC2=O)c2ccccc21	i	i	4.5µM	i	i	i
O=C1ON=C(c2ccccc2)/C1=C/c1ccc(O)cc1	i	i	nt	?	nt	?
CN(C)c1ccc(-c2nc3ccccn3c2Nc2ccc3c(c2)OCCO3)cc1	-96	nt	i	i	i	i
COc1cc(-c2nc3cnccn3c2Nc2ccccc2)ccc1O	i	i	?	i	i	i
Cc1cccc(-c2nc(CS(=O)CC(=O)NC3CCCC3)c(C)o2)c1 (centres undefined)	i	i	i	13µM	i	i
CCOC(=O)Oc1ccc(C(=O)OCCCN(C)C)cc1OC	i	i	i	i	i	i
COc1ccc(CNC(=O)CN(C)S(=O)(=O)c2ccc3c(c2)n(C)c(=O)c(=O)n3C)cc1	i	i	i	i	i	i
